The list is not random: actives were taken first. Their share in the collection is about 2.4%.
D2 PAM-1: positive allosteric modulators of human D2 dopamine receptor | P14416 | DiscoveRx D2 beta-arrestin cells, luminescence, 90 min; 100% = 57 uM dopamine signal | potentiation, % (test concentration not listed) | 360,000 tested, 0.23% active | AID 624464; in the data active means potentiation above about 50%; inconclusive means mostly about 30% to 49%
Target sequence (P14416 whole entry, looked up): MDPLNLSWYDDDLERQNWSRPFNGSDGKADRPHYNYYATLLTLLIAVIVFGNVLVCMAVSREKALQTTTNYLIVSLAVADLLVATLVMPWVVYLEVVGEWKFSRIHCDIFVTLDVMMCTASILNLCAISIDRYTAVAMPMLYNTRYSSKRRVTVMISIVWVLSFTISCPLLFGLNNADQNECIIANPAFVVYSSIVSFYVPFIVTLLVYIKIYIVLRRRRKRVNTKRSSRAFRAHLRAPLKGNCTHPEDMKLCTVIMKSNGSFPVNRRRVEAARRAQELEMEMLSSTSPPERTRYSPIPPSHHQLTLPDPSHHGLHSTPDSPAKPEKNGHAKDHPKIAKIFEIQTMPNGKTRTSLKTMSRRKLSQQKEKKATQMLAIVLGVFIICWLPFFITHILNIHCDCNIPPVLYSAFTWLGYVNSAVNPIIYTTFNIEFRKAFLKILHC
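PathHunter D2 cells, attached overnight at 37 deg C, received compound in DMSO plus dopamine at EC20 (50 nM final) for 90 min at 37 deg C. Beta-arrestin recruitment was read as luminescence after 1 h with detection reagent at ambient temperature.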
D2 antagonist: antagonizes the human D2 dopamine receptor | P14416 | inhibition, % at 10 µM | 340,000 tested, 2% active | HEK293 TREx D2 cells, calcium flux, dopamine EC80; in the data active means inhibition above about 30%; inactive means below that, where a call was filed; further: 0% is about no effect
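Tetracycline-induced HEK293 T-REx cells expressing D2 force-coupled to calcium signalling were dye-loaded, exposed to compound for 180 s, then challenged with an EC80 of dopamine; calcium flux was followed kinetically for a further 180 s.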
D2 ag-1: agonists of human D2 dopamine receptor (beta-arrestin); 360,000 tested, 0.084% active; P14416; DiscoveRx PathHunter D2 beta-arrestin, luminescence, 90 min; 100% = 57 uM dopamine signal; activation, % (test concentration not listed); in the data active means activation above about 40%; inconclusive means between about 15% and that limit
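DiscoveRx PathHunter D2 beta-arrestin cells (2,100/well) attached overnight, then compound-stimulated 90 min at 37 C in HBSS/10 mM HEPES/0.1% Tween-20 buffer; beta-galactosidase complementation read by luminescence after 1 h at ambient temperature. Dopamine 57 uM final (EC100) as control.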
D2 ag-2: activates the human D2 dopamine receptor; 340,000 tested, 0.53% active; P14416; activation, % at 2 µM; HEK293 T-REx D2 cells, calcium flux agonist mode;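 active means activation over 3 SD above normal in the single-dose calcium agonist read, cut at about 30% in these data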; further: 0% is about no effect
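Tetracycline-induced HEK293 Trex cells with D2 receptor force-coupled to calcium signaling, plated overnight at 30 C and loaded with no-wash calcium dye. Calcium flux read kinetically for 180 s after compound addition; responses flag agonists.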
D2 PAM-2: positive allosteric modulators of human D2 dopamine receptor. AID 485347. HEK293 T-REx D2, calcium flux, EC20 dopamine potentiation. 340,000 tested, 0.34% active. potentiation, % at 10 µM;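 active means potentiation over 3 SD above the plate norm, cut at about 30% in these data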; further: 0% is about no effect
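Using a no-wash calcium dye in inducible, force-coupled HEK293 Trex cells expressing D2, we tracked fluorescence each second for 180 s after compound, then for 180 s after EC20 dopamine to detect augmented signalling.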
* marks the source's active call; other numbers are inactive results; ? = inconclusive; / = not tested or not shown; ! = a repeat was not active.

SMILES	D2 PAM-1	D2 antagonist	D2 ag-1	D2 ag-2	D2 PAM-2
CC1C(=O)N2CCCc3cc(S(=O)(=O)Nc4ccc(Br)cc4F)cc1c32 (centres undefined)	/	/	/	0	-5
Cc1ccc(NC(=O)COc2ccc(-n3cnnn3)cc2)cc1C	-10	42*	2	0	19
CC(C)c1ccc(OCC(O)CN2CCN(c3ccc(F)cc3)CC2)cc1 (centres undefined)	/	/	/	29	-16
CCN1CCN(Cc2nc3cc(NC(=O)c4cccc([N+](=O)[O-])c4)ccc3n2CC)CC1	/	/	/	-2	-25
O=C1CC(N2CCOCC2)C(=O)N1Cc1ccc(N2CCCC2=O)cc1 (centres undefined)	-2	18	1	1	-3
CCCn1c(Nc2ccccc2)nc2ccccc21	-31	-17	-6	0	-5
COC(=O)c1ccc(NC(=O)Cn2nc(C(=O)Nc3ccc(C)cc3)ccc2=O)cc1	-2	30*	-4	-1	-1
CC(Sc1nc(O)c(-c2ccccc2)c(=O)[nH]1)C(=O)Nc1ccc(Cl)cc1 (centres undefined)	-9	-32	3	-2	3
Cc1cccc(NC(=O)C2CCCN(S(=O)(=O)c3c(C)noc3/C=C/N(C)C)C2)c1C (centres undefined)	/	/	/	0	-5
Cc1ccc(NC(=O)CS(=O)CC(=O)N(CC(=O)NC2CCCC2)c2cc(C)ccc2C)cc1 (centres undefined)	-17	/	-2	/	-9
Cc1cc(C)cc(NC(=O)C2CCN(c3cc(C)nc4c(-c5ccc(Cl)cc5)c(C)nn34)CC2)c1	/	/	/	1	0
CCc1ccc2c(CN3CCc4cc(OC)c(OC)cc4C3)cc(=O)oc2c1	-18	32*	0	26	-26
COc1cc2[nH]c(-c3ccc(C)cc3)cc(=O)c2cc1OC	-31	84*	1	-1	-20
Cc1cc(O)c(C(C)C)cc1NC(=O)Nc1ccc([N+](=O)[O-])cc1	-18	/	-3	/	/
Cc1cc(NS(=O)(=O)c2ccc(NC(=O)c3ccc([N+](=O)[O-])s3)cc2)nc(C)n1	60*	/	12	/	/
COc1ccc(NCc2cc3cc4c(cc3n(CC(=O)Nc3ccccc3)c2=O)OCO4)cc1	/	/	/	/	5
O=C(NCC1CCCO1)c1cccc(Br)c1 (centres undefined)	2	-13	0	0	-4
CN(C)S(=O)(=O)N(CC(=O)NCCSCc1ccccc1)c1ccccc1	-5	-1	7	0	85*!
O=C(CN1C(=O)CSc2ccc(S(=O)(=O)N3CCOCC3)cc21)NCCCN1CCOCC1	-6	9	0	0	6
COc1ccc(C(=O)NCC(C)C)c(OC)c1	-3	-6	-1	1	44*
Cc1ccc(SCCOCCN2CCc3ccccc3C2)cc1	-21	75*	-5	-1	-24
COc1cc(OC)cc(C(=O)N2CCC(c3ccncc3)CC2)c1	/	/	/	0	-6
COCCNC(=O)c1ccc2c(=O)n(CCc3ccccc3)c(SCC(=O)CC(=O)OC)nc2c1	/	/	/	0	0
O=C(NCc1ccccc1)c1ccc(N2CCC3(CC2)CC(c2ccccc2)=NO3)c([N+](=O)[O-])c1	11	-16	0	0	-1
CCC1CN(C(=O)N2CCC(C(=O)N3CCN(c4ccccc4F)CC3)CC2)c2ccccc2O1 (centres undefined)	/	/	/	-2	0
SMILES	D2 PAM-1	D2 antagonist	D2 ag-1	D2 ag-2	D2 PAM-2
CCCCOC(=O)c1ccc(NC(=O)CN2C(=O)NC3(CCCCCC3)C2=O)cc1	-1	2	-2	1	5
N/C(=N\OC(=O)c1ccccc1Cl)c1cccc([N+](=O)[O-])c1	25	-6	60*	0	-6
O=c1c(O)c(-c2cccs2)oc2ccc(Cl)cc12	1	51*	1	93*	-24
CCOC(=O)C1=C(Cn2cnc3ccccc32)NC(=O)NC1c1cc(C)ccc1C (centres undefined)	?	-10	?	1	10
Cc1ccc2oc(=O)cc(CN3CCN(Cc4ccccc4)CC3)c2c1	-13	52*	0	-1	-21
CC(C)(C)OC(=O)N1CCC(c2c(C(=O)NC3CCCCC3)cnn2-c2cccc(Cl)c2)CC1	/	/	/	-3	3
COc1ccc(Cl)cc1NC(=O)CSc1nnc(C2CC2)n1N	-8	-10	-2	0	31*
COc1ccc(Nc2c3c(nc4ccc(NC(=O)c5cc(Cl)ccc5OC)cc24)CCCC3)cc1OC	/	/	/	/	-3
